Results taken from ChEMBL document CHEMBL3988442, “University of Dundee, Small-Polar-MMV Screening Library” (2021).
The whole screen tested about 48,000 compounds, of which about 13,000 (27%) showed an effect of 50% or more. The list shows a part of the results.

Each compound was assayed on Wolbachia pipientis (assay: Anti-Wolbachia Cell-Based Screen). Settings: 5 µM.
Assay type: functional
Parameters: scale not given: in the data most compounds retested in dose-response had high values

| SMILES | Percent Effect [%] |
| --- | --- |
| CCOCCCNC(=O)Nc1ccc(F)c(C(N)=O)c1 | 144.9 |
| Cc1nc(Nc2nccs2)cc(C2CN(C(C)C)C2)n1 | 64.11 |
| Cc1nc2n(n1)CC(NCC(=O)NCCC1=CCCCC1)CC2 (stereo not given) | 18.92 |
| CC(=O)N1CCCC(C(=O)N2CCN(Cc3cc(C)on3)CC2)C1 (stereo not given) | 8.609 |
| CCc1nccn1CCNC1CCN(c2nc3ccc(Cl)cc3s2)CC1 | -30.49 |
| Cc1nn(-c2ccccc2)c(C)c1CNC1CCc2ncnn2C1 (stereo not given) | 1.377 |
| CN(C)C(=O)c1cn[nH]c1C1(C)CCN(c2ncccn2)CC1 | 98.94 |
| COCC(=O)NCc1cc(=O)n2c(n1)CN(Cc1nccs1)CCC2 | 109.1 |
| O=C(O)[C@@H]1CN(Cc2ccc3nsnc3c2)C[C@H]1c1cccnc1 | -24.04 |
| CCc1ccc(C(=O)Nc2ccc3c(c2)N(C)CCN(C)C3)o1 | 68.84 |
| Cc1cnccc1N1CCCN(C(=O)CCCn2ccnc2C)CC1 | -4.474 |
| CCCN(CC1CC1)C(=O)Nc1ccc(N2CCSCC2)cc1C | -17.78 |
| Cn1ncc2c(N3CC(N4CCCCC4)C3)nc(C3CCCC3)nc21 | 6.638 |
| Cn1cc(-c2nc(C3CCN(S(C)(=O)=O)CC3)cc3c2ncn3C)cn1 | 6.413 |
| CCOc1ccc(NC(=O)C2OC(c3cccs3)=NN2C(C)=O)cc1 (stereo not given) | 122.8 |
| Cc1nc(CN(C)C2CCN(Cc3nc4ccccc4s3)C2)no1 (stereo not given) | 10.14 |
| COCCN1C[C@H]2CN(Cc3cccc(OC(F)(F)F)c3)CCN2C1=O | -4.744 |
| CCn1cc(SCC(=O)N2CCCC(O)(CO)C2)c2ccccc21 (stereo not given) | -16.21 |
| c1nc(N2CCCC(Cn3cncn3)C2)c2sccc2n1 (stereo not given) | 164.6 |
| Cc1cc(C)nc(CN(C)C(=O)c2ccccc2C2CCNC2)c1 (stereo not given) | -11.76 |
| O=C(O)C(F)(F)F.c1ccc(C[C@H]2CN(Cc3nccs3)CC[C@@H]2OCC2CC2)cc1 | -18.04 |
| Cn1ncc(C(=O)O)c1C(=O)Nc1nc2ccccc2s1 | 107.6 |
| CCNC(=O)[C@@H]1C[C@H](NC(=O)c2ccccc2C#N)CN1CCCSC | -7.827 |
| CC(Cc1ccco1)NS(=O)(=O)N1CCCCCC1 (stereo not given) | -8.82 |
| CC(C)N1CCCC2(CCN(Cc3nncn3C(C)C)C2)C1=O (stereo not given) | 92.74 |
| Cc1ncccc1OC1(C(=O)NCCNc2ccccc2)CCNCC1 | -10.51 |
| Cc1cc(C)n(C2CN(CC(O)COc3ccc(F)cc3)C2)n1 (stereo not given) | 3.815 |
| CCc1noc(CCC(=O)N2CCC(c3ccn[nH]3)C2)n1 (stereo not given) | 80.59 |
| COc1ccc2c(c1)CCN(CCC(=O)O)CC2 | -10.19 |
| CNC(=O)C1Cn2ccnc2C2(CCN(C(=O)NC3CCCC3)CC2)O1 (stereo not given) | 96.32 |
